# Source: paper PMC4336329 (PLoS ONE, 2015)
# Out of some 310,000 compounds screened, about 14,000 (4.5%) showed an effect of 50% or more. Effects have a minus sign here. This is one part of a sample in which strong results are shown more often than they occur.
# Molecular target: human ether-à-go-go-related gene (hERG) potassium channel (human, UniProt Q12809)
# Assay: primary screen, population patch clamp on CHO cells stably expressing hERG; higher = less effect of the substance
# 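Note: peak tail current of the secondary pulse compared with the same well before compound.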
# Sequence of human ether-à-go-go-related gene (hERG) potassium channel (Q12809 whole entry, looked up): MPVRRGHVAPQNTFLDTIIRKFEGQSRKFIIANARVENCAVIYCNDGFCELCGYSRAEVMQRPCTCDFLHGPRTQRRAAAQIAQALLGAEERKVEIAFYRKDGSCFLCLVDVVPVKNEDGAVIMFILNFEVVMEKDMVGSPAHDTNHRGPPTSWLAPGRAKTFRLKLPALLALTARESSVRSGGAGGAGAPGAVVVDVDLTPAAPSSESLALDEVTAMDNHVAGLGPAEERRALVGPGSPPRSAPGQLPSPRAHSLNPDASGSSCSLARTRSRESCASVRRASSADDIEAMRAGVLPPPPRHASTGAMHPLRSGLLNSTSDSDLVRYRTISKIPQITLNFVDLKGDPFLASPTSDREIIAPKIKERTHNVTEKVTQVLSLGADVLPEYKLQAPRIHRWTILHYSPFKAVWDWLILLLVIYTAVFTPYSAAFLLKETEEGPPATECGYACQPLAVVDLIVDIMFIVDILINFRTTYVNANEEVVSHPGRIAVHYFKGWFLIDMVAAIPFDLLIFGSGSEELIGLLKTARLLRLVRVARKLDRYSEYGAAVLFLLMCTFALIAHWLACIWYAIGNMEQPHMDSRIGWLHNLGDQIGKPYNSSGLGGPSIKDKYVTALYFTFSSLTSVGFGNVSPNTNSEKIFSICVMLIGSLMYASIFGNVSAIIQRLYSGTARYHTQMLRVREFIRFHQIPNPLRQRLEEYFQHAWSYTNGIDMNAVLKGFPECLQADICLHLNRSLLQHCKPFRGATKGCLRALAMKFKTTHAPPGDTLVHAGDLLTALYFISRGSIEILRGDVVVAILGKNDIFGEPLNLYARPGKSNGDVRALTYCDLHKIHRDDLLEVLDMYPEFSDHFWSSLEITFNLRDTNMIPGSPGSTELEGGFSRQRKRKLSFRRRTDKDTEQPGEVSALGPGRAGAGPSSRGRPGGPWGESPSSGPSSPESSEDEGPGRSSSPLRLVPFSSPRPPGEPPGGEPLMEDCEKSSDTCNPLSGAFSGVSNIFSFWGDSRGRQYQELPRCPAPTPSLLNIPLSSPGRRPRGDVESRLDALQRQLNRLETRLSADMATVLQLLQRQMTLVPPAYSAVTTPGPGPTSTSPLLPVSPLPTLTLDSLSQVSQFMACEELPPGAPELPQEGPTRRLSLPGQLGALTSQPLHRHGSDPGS
row,Compound,"hERG current change (%, negative = inhibition) at 10uM [%]"
1,CCC(=O)Nc1ccc2c(c1)nc(CCN1CCC(C)CC1)n2C,1.48
2,c1ccc(CN2C3=NCCN3c3ccccc32)cc1,-39.5
3,CCCCn1c(SCC(=O)Nc2cc(C)on2)nnc1-c1ccco1,-23.3
4,CCOc1cc(/C=C\[N+](=O)[O-])ccc1OCC(=O)N1CCOCC1,-50.5
5,COc1ccc(N2CCN(C(=O)COC(=O)c3ccc(OC(F)F)cc3)CC2)cc1,-26.5
6,O=C(CN1CCOc2ccccc21)NCc1cccs1,8.26
7,O=C(NNC(=O)c1cc(-c2ccco2)nc2ccccc12)c1ccccc1,-3.05
8,COc1ccc(Br)cc1CN(C)CC(=O)NCCc1ccccc1.O=C(O)C(=O)O,-14.7
9,COc1ccccc1NC(=O)NCC(=O)Nc1c(C)cccc1C,30.5
10,COc1ccc(/C=N/Nc2nnc(Cc3ccccc3)c(=O)[nH]2)cc1OC,-61.4
11,CCOC(=O)C(=CNc1ncccc1C)C(=O)OCC,1.51
12,O=C(Nc1nnc(C2=COCCO2)o1)c1ccc(S(=O)(=O)N2CCCC2)cc1,17.2
13,CCc1c(C)n([O-])c2c([n+]1=O)CCC2,13.1
14,Cc1ccc(C(=O)Nc2ccc3c(c2)CCC3)cc1,14.7
15,Cc1ccc(C)c(Cn2cnc3c(nnn3-c3ccc(F)cc3)c2=O)c1,-2.53
16,COc1ccc(NS(=O)(=O)c2cccc(NC(=O)NC3CCCCC3)c2)cc1,-4.21
17,NS(=O)(=O)c1ccc(NC(=O)CN2CCCC2)cc1,3.7
18,COc1ccc(CNCc2ccc(C)cc2)c(OC)c1.O=C(O)C(=O)O,-31.3
19,O=C1N(CC(=O)N2CCc3ccccc32)CCN1Cc1ccc(Cl)cc1,-11.8
20,COc1ccc(N2CCN(C(=O)c3cc(=O)c4cc(C)ccc4o3)CC2)cc1,-38.1

row,Compound,"hERG current change (%, negative = inhibition) at 10uM [%]"
1,O=C(c1ccc(NC2=NC3CS(=O)(=O)CC3S2)cc1)N1CCN(c2ccccc2)CC1 (centres unmarked),20.7
2,COc1ccccc1NC(=O)COc1ccc(/C=N/NS(=O)(=O)c2ccc(C)cc2)cc1,20.1
3,COc1cc(NC(=O)c2ccccc2Cl)c(OC)cc1NC(=O)CN1CCOCC1,-3.34
4,O=C(C1CCN(S(=O)(=O)c2cccnc2)CC1)N1CCN(c2ccc(Cl)cc2)CC1,-56.2
5,C/C(=N\NC(=O)c1cccc(S(=O)(=O)N2CCOCC2)c1)c1ccc(C)cc1,-3.88
6,c1csc(-c2nc(N3CCOCC3)c3ccccc3n2)c1,-10.1
7,CC1CCCN(CCOc2ccc3ccccc3c2Br)C1.O=C(O)C(=O)O (centres unmarked),-69
8,COc1ccc(CNCCC(c2ccccc2)c2ccc3c(c2)OCO3)cc1.Cl (centres unmarked),-75
9,COC(=O)c1cc(NC(=O)CCc2c(C)nc3ncnn3c2C)cc(C(=O)OC)c1,-36.1
10,O=C(O)c1nn2c(c1Br)NC(c1ccccc1)CC2C(F)(F)F (centres unmarked),12.2
11,N#C/C(=C\c1cccnc1)c1nc2ccccc2[nH]1,-10.4
12,CCOC(=O)C1CCCN(CC(=O)Nc2c(C(=O)OC)[nH]c3ccccc23)C1 (centres unmarked),-25.2
13,CCN(CC)CCNC(=S)Nc1ccc2nc(N3CCN(CC)CC3)cc(C)c2c1,11.2
14,Nc1ccc(NC(=O)c2ccccc2)c2c1C(=O)c1ccccc1C2=O,2.65
15,CSc1cccc(NC(=O)CN(C2CCCCC2)S(C)(=O)=O)c1,-7.59
16,Cc1nonc1NC(=O)CSc1nc2cc(Cl)ccc2c2c1CCCC2,2.15
17,COC(=O)[C@H](CCSC)NC(=O)NC1CCN(Cc2ccccc2)CC1,-12.9
18,CN(C)CCNS(=O)(=O)c1ccc(N2CCN(c3ccc(F)cc3)CC2)c([N+](=O)[O-])c1,-62.4
19,N#Cc1ccc(Oc2nc(Nc3ccc(F)cc3)nc(N3CCCC3)n2)cc1,1.63
20,CN(CC(=O)NCc1ccc2c(c1)OCO2)S(=O)(=O)c1ccc(F)cc1,-8.53

row,Compound,"hERG current change (%, negative = inhibition) at 10uM [%]"
1,CCOc1ccc2[nH]c(C)c(CN3CCCCC3)c(=O)c2c1,-13.1
2,Cc1cccc(N2C(=O)CN(Cc3sccc3C)C2=S)c1,-7.83
3,Cc1cccc(Oc2ncc(-c3ccc(Cl)cc3)cn2)c1,5.22
4,Cc1nc(N)nc(COc2ccccc2)n1,16.6
5,Cl.c1ccc2c(c1)CC(N1CCCCC1)c1ccccc1S2 (centres unmarked),9.15
6,Cc1ccc(N(C)S(=O)(=O)c2ccc3[nH]cc(C(=O)NCCCN4CCOCC4)c(=O)c3c2)cc1C,-16.5
7,CCOC(=O)c1cc2sccc2n1CCCN1C(=O)c2ccccc2C1=O,6.01
8,N#C/C(=C\c1ccc(F)c(Cl)c1)S(=O)(=O)c1ccccn1,-6.64
9,CCC(=O)N1CCc2cc(S(=O)(=O)NC(CC(C)C)C(=O)N3CCc4ccccc43)ccc21 (centres unmarked),-2.28
10,Cc1ccc(C(=O)C2CN(C)CC2C(=O)c2ccc(C)cc2)cc1 (centres unmarked),-57
11,O=C(/C=C\c1ccco1)Nc1ccc(N2CCN(C(=O)c3ccccc3)CC2)cc1,-55.7
12,COC(=O)Cc1csc(Nc2ccc(Cl)cc2)n1,7.01
13,O=C(CCC1CCN(Cc2ccc(Cl)cc2)CC1)NC1CC1,-65.9
14,COc1ccc(C(NC(=O)CNC(C)=O)C(=O)Nc2ccc(C(C)C)cc2)cc1 (centres unmarked),-5.76
15,CCOc1cccc(CN2CCC(n3nccc3NC(=O)C3CCCC3)CC2)c1,-55.3
16,Cc1csc(C(C#N)C(=O)c2ccncc2)n1 (centres unmarked),19.2
17,O=C1C2ON(c3ccccc3)C(c3cccnc3)C2C(=O)N1Cc1ccccc1 (centres unmarked),-50.8
18,COc1ccc(C(=O)NCCCc2nc3ccccc3n2Cc2cc(C)ccc2C)cc1OC,-39.7
19,Br.CC(C)O.Cc1ccc(-c2csc(Nc3ccccc3)[n+]2CCc2ccccc2)cc1,20.5
